MARV entry inh: qHTS for Inhibitors of binding or entry into cells for Marburg Virus; Marburg virus pseudotype entry/binding inhibition, cell-based; Potency, µM (series often up to 49.2 µM), without a hit: at the highest dose activity change, negative = inhibition, hits mostly inhibitors; hit rate 6.5% among 18,000
LASV entry inh: qHTS for Inhibitors of binding or entry into cells for Lassa Virus. Lassa virus pseudotyped entry inhibition, cell-based qHTS. Potency, µM (doses to about 49.2 µM), inactives show top-dose activity change, negative = inhibition, actives largely listed as inhibitors. hit rate 4.1% among 18,000
* = called active by the depositor; ? = inconclusive; . = no result given; ! = a repeat was not active; [ ] = remark or other dose. Hits are enriched below; roughly 8.6% of the tested compounds scored in any of these assays. Calls come from the whole dose curve; tested in HEK293 cells. % is set by controls: 0 for no effect and ±100 for the full control effect; potency is the fitted concentration of half-maximal effect.

SMILES | MARV entry inh | LASV entry inh
C[C@@H]1[C@@H](c2ccccc2)Cc2nc3ccccc3nc2C[C@H]1C(=O)N1CCCC1 | -15%[8.59 µM] | 18%[8.59 µM]
C[C@H]1CC[C@@H]2[C@@H](C)[C@H]3[C@H](C[C@H]4[C@@H]5CC=C6C[C@@H](O[C@]7(O[C@H]8O[C@@H](C)[C@@H](O)[C@@H](O)[C@@H]8O)C[C@@H](O[C@@H]8O[C@H](CO)[C@@H](O)[C@H](O)[C@@H]8O)[C@@H](O)[C@H](CO)O7)CC[C@]6(C)[C@H]5CC[C@@]34C)N2C1 | 4%[17.8 µM] | 14%[17.8 µM]
COC(=O)CC=C1c2ccc(OC)cc2[C@@H](OC)[C@@H]1C | 4%[8.59 µM] | .
COC(=O)C(O)C(O)(CCC(C)C)C(=O)OC1C(OC)=CC23CCCN2CCc2cc4c(cc2C13)OCO4 (stereo not drawn) | 0.004µM* | 0.13µM*
C=CCCC1(C(=O)c2ccccc2)C(=O)C(CC=C(C)C)=C(OC)C(CC=C(C)C)(CCC=C(C)C)C1=O (stereo not drawn) | -1%[8.59 µM] | .
COC(=O)C(C(=O)OC)[C@@H]1O[C@@]23COC=C[C@]2(C)[C@@H]3c2ccccc21 | ? | 3%[8.59 µM]
CC(C)c1cc(/C=C(\C#N)C(=O)NCCCc2ccccc2)cc(C(C)C)c1O | ? | 25µM*
CC1(C)CN(C2CCCCC2)C(=O)[C@@H]1CC(=O)Nc1ccccc1 | -14% | -27%
OCC1OC(n2cnc3c(=S)nc[nH]c32)C(O)C1O (stereo not drawn) | 3.5µM* | ?
COC(=O)[C@]12CCC(C)(C)C[C@H]1[C@H]1C(=O)C=C3[C@@]4(C)C=C(C#N)C(=O)C(C)(C)[C@@H]4CC[C@@]3(C)[C@]1(C)CC2 | 3.2µM* | 3.5µM*
C=CCOC(=O)N[C@@H](c1coc2ccccc2c1=O)[C@@H](C)C=CCC(=O)OC | -3%[8.59 µM] | -11%[8.59 µM]
CCCCC[C@H](O)C/C=C1/C(=O)C=C[C@@H]1C/C=C\CCCC(=O)O | 12% | ?
Cc1cnc(-n2ncc(C(=O)NCCCc3ccncc3)c2C)nc1-c1ccc(F)cc1 | 20µM* | -12%
CN(C)Cc1ccccc1-c1ccc2ncnc(NCc3cccs3)c2c1 | 8.9µM* | -5%
CSc1ccc2c(c1)N(CCC1CCCCN1C)c1ccccc1S2 (stereo not drawn) | 7.9µM* | 22µM*
C=CCN1C(=O)[C@@]2(CC(C)=C[C@@H](COc3ccccc3)O2)c2ccccc21 | 2%[8.59 µM] | 7%[8.59 µM]
C[C@@H](NS(=O)(=O)c1ccc(Br)cc1F)[C@H](O)c1ccccc1 | 20% | 12%
C[C@H]1CCC/C=C/C2C[C@H](O)C[C@H]2[C@H](O)/C=C/C(=O)O1 (stereo partly drawn) | 0.63µM* | 0.63µM*!
CN1CCCC(CN2c3ccccc3Sc3ccccc32)C1 (stereo not drawn) | 11µM* | 28µM*
CCN1C(=O)[C@@H]2[C@H]3[C@H](O)[C@H](O)CC(=NO[C@H](C)CN4CCCc5nc(C)c(C)cc54)[C@@H]3CC[C@H]2C1=O | 2%[8.59 µM] | 14%[8.59 µM]
CCN(CC)CCOC(=O)C(c1ccccc1)C1CCCCC1 (stereo not drawn) | ? | -11%
NCc1ccc(-c2nc(-c3ccc(Cl)c(O)c3)c(-c3ccncc3)[nH]2)cc1 | ? | 20%
O[C@H](CC#CCOc1ccccc1)COCc1ccccc1 | 71%[8.59 µM] | 22%[8.59 µM]
COc1cccc2ccc(CN3CCC4(CC3)c3ccccc3[C@@H](NC(=O)c3ccccc3)[C@@H]4O)nc12 | ? | -4%
C=CCOC(=O)N[C@@H](Cc1ccccc1)C(C(=O)OC)=C(C)NCc1ccccc1 | -11%[8.59 µM] | -22%[8.59 µM]
SMILES | MARV entry inh | LASV entry inh
C=COCCN1C=C(C(=O)OCC)C(c2ccccc2)NC1=O (stereo not drawn) | 10%[8.59 µM] | 18%[8.59 µM]
CC(C)(C)c1ccc([C@@H](O)CCCN2CCC(C(O)(c3ccccc3)c3ccccc3)CC2)cc1 | ? | 6.3µM*
O=C1N=c2ccc(N=Cc3c(O)[nH]c4ccccc34)cc2=N1 | 16% | 12%
C[C@H]1CC[C@]2(NC1)O[C@H]1C[C@H]3[C@@H]4CC[C@H]5C[C@@H](O[C@@H]6O[C@H](CO)[C@H](O[C@@H]7O[C@H](CO)[C@@H](O)[C@H](O[C@@H]8OC[C@@H](O)[C@H](O)[C@H]8O)[C@H]7O[C@@H]7O[C@H](CO)[C@@H](O)[C@H](O)[C@H]7O)[C@H](O)[C@H]6O)CC[C@]5(C)[C@H]4CC[C@]3(C)[C@H]1[C@@H]2C | 4.5µM* | 14µM*
COc1ccc(-c2nc3c(c4c2C[C@H](c2ccccc2)OC4)CN(C(=O)N[C@@H](C)C(=O)OC(C)C)CC3)c(C)c1 | ? | 1%[8.59 µM]
COC(=O)[C@@H]1[C@@H](c2ccccc2)NC(=O)N(Cc2ccccc2)[C@@H]1C | -5%[8.59 µM] | 5%[8.59 µM]
CC(C(O)c1ccc(O)cc1)N1CCC(Cc2ccccc2)CC1 (stereo not drawn) | 10µM* | -19%
COC(=O)NCC=Cc1nc(CCCO)co1 | -24%[8.59 µM] | -24%[8.59 µM]
N#Cc1cccc(Nc2ncc(-c3ccccc3)o2)c1 | 19% | 2%
C#Cc1cccc(Nc2ncnc3cc(OCCOC)c(OCCOC)cc23)c1 | -4% | ?
CCC(=O)c1ccc2c(c1)N(CCCN(C)C)c1ccccc1S2 | 22µM* | 32µM*
CN1C[C@H](C(=O)N[C@@]2(C)O[C@@]3(O)C4CCCN4C(=O)C(Cc4ccccc4)N3C2=O)C[C@H]2c3cccc4[nH]cc(c34)C[C@H]21 (stereo partly drawn) | -22% | -10%
CCCCCCCCNC(C)C(O)c1ccc(SC(C)C)cc1 (stereo not drawn) | ? | 11µM*
C[C@H]1CC[C@H]2C(=O)N(Cc3ccccc3)C[C@H](O)CN2[C@H]1c1cccc(Br)c1 | -5%[8.59 µM] | .
COC(=O)C1=C(C)NC(C)=C(C(=O)OCCN2CCN(C(c3ccccc3)c3ccccc3)CC2)C1c1cccc([N+](=O)[O-])c1 (stereo not drawn) | 13µM* | 22µM*
